Screening results: PubChem, National Center for Advancing Translational Sciences (NCATS)
DT40 TDP1 CPT: growth inhibition of DT40 Tdp1-/-;hTDP1 cells with camptothecin (screen for TDP1 inhibitors). chicken DT40 Tdp1-/-;hTDP1 cells + 20 nM CPT, ATP luminescence, 48 h. Potency, µM (highest dose often 46.2 µM), inactives show at the highest dose activity change, negative = growth inhibition, hits mostly inhibitors. 420,000 compounds, 12% hits; note: potency is the fitted concentration of half-maximal effect; nearly all actives have a fitted effect of over 55% in size
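Cell growth measured by CellTiter-Glo luminescence after a minimum 48 h, 37 C compound exposure with 20 nM CPT in Tdp1-knockout DT40 cells stably expressing hTDP1, seeded 400/well; qHTS titration format.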
TDP1 cell noCPT: qHTS for Inhibitors of human tyrosyl-DNA phosphodiesterase 1 (TDP1): qHTS in cells in absence of CPT; Potency, µM (series often up to 46.2 µM), without a hit: at the top dose activity change, negative = growth inhibition, usual class: inhibitors; 420,000 compounds, 15% hits; DT40 Tdp1-/- hTDP1 cells, no CPT, ATP luminescence, 48 h; note: potency is the fitted concentration of half-maximal effect; nearly all actives have a fitted effect of over 55% in size
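DT40 Tdp1-/-;hTDP1 cells, no CPT (DMSO vehicle only), 400 cells/well; compounds pin-transferred; ≥48 hr, 37 °C; CellTiter-Glo 30 min RT dark, luminescence read.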
HT1080NT lethal: kills 2HG-producing HT-1080-NT fibrosarcoma cells | HT-1080-NT fibrosarcoma viability, CellTiter-Glo ATP luminescence, 48 h | Potency, µM (top dose mostly 46.1 µM), inactives show at the highest dose activity, negative = less viability, usual class: cytotoxic | 360,000 compounds, 1.6% hits | AID 686970;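 note: NT is the 2HG producing partner of a matched IDH1 knockdown line; potency is the fitted concentration of half-maximal effect; 0% = DMSO-treated cells and -100% = media-only wells without cells; nearly all actives have a fitted effect of over 55% in size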
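Luminescent CellTiter-Glo readout after 48 hours of compound exposure at 37 degrees C defined viability of HT-1080-NT cells. Activity was normalized to DMSO wells and cell-free media wells; concentration-response curves were fitted and assigned curve classes.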
IL-1B inflam inh: inhibitors of inflammasome signaling (IL-1 beta secretion). THP-1 LPS/ATP IL-1B secretion, AlphaLISA, 16 h; active compounds read low. activity change, % at 57.5 µM. 360,000 compounds, 4.7% hits. AID 743279; in the data active = activity change below about -50%; inconclusive = mostly about -30% to -49%
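THP-1 cells pretreated 1 hr with compounds (up to 57.5 uM final), then stimulated with LPS (250 ng/mL final) plus ATP (1.25 mM final); secreted IL-1B measured by AlphaLISA after 16 hr, decreased signal indicating inhibition.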
HT1080 IDH1KD tx: kills HT-1080 cells with IDH1 knockdown; 360,000 compounds, 2% hits; Potency, µM (titrated, usually from 46.1 µM), for inactives: at the highest dose activity, negative = toxicity, usual class: cytotoxic; AID 686971; HT-1080 IDH1 knockdown viability, ATP luminescence, 48 h;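 note: potency is the fitted concentration of half-maximal effect; 0% = DMSO wells and -100% = cell-free medium wells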
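After a 2 h attachment period, IDH1KD HT-1080 cells took pin-transferred compound for 48 h at 37 °C; ATP-based luminescence after 10 min room-temperature reagent incubation reported viability.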
Active calls of the source: *; i = inactive; ? = inconclusive; . = not tested or not shown; ! = a repeat was not active; [ ] = remark or other dose. An excerpt weighted towards active compounds, which were near 19% of everything screened. Unless noted, calls come from the whole dose curve; as a rule, active = well fitted curve in the direction sought with a large enough effect; inconclusive = small, poorly fitted or top-dose-only effect, or another doubt; inactive = no such curve, though single readings can be large; an effect the other way counts as inactive or inconclusive. Unless noted, % is set by controls: 0 for no effect and ±100 for the full control effect.

SMILES	DT40 TDP1 CPT	TDP1 cell noCPT	HT1080NT lethal	IL-1B inflam inh	HT1080 IDH1KD tx
CCOc1ccc2[nH]c(C)c(CN3CCOCC3)c(=O)c2c1	-10.9%	-12.0%	1.6%	-11.0	-3.1%
COc1cccc(-c2nc(-c3ccccn3)no2)c1OC	23.1µM*	?	12.2%	-10.8	18.6%
CCN1CCN(CCCNC(=O)c2ccc(CS(=O)c3ccc(Br)cc3)o2)CC1 (centres undefined)	-10.4%	32.5%	15.4%	-10.6	14.6%
COc1ccc2c(CN(C)Cc3ccccc3)cc(=O)oc2c1	?	?	9.9%	-2.6	0.7%
Clc1ccccc1NN=Cc1ccccn1	-6.3%	-28.4%	-10.3%	0.0	?
NC(=O)c1nnn(Cc2cc(Cl)c(C(=O)c3ccc(Cl)cc3)c(Cl)c2)c1N	4.61µM*	16.4µM*	9.2µM*	-0.3	4.11µM*
COc1cc2c(cc1OC)C(C)N(C(=O)c1cc3c(s1)-c1c(C)cccc1OC3)CC2 (centres undefined)	?	16.4µM*	-16.5%	-0.7	?
O=C(COc1cccc(NC(=O)c2ccco2)c1)c1ccccc1	-15.3%	-15.4%	-9.9%	-3.4	?
CN1CCCN(C(=O)[C@@H]2C[C@@H](Sc3nc4ccccc4[nH]3)CN2Cc2ccc(OC(F)(F)F)cc2)CC1	-15.6%[9.04 µM]	?	.	.	.
CCCCN(Cc1cc2ccccc2[nH]c1=O)S(=O)(=O)c1ccc(C)cc1	?	23.1µM*	-8.9%	-12.3	-11.6%
CCN(CC)S(=O)(=O)c1cccc(C(=O)Nc2cc3oc4ccccc4c3cc2OC)c1	16.4µM*	18.4µM*	2.0%	12.6	5.9%
O=C(Nc1ccc(N2CCCC2)c(Cl)c1)c1ccccc1F	-27.5%	?	-6.2%	-50.4*	-5.2%
CCOc1ccccc1N1CCN(C2=C(NS(=O)(=O)c3cccs3)C(=O)c3ccccc3C2=O)CC1	?	25.9µM*	?	-29.0	?
CC1(C)Oc2ccc(NC(=O)c3ccco3)cc2O1	?	?	-10.0%	-4.0	-7.9%
O=C(C1CCCN(c2ncnc3c2nc2n3CCCCC2)C1)N1CCN(c2ccccc2F)CC1 (centres undefined)	?	9.2µM*	12.4%	-6.2	13.8%
COc1ccccc1NC(=O)CSc1nc2c(oc3ccccc32)c(=O)n1-c1ccccc1F	13µM*	9.2µM*	.	.	.
CC(=O)Nc1ccc(NC(=O)CSc2n[nH]c(-c3cccs3)n2)cc1	-1.8%	-4.2%	-10.5%	-10.8	-1.7%
CCCCCn1c(CCNC(=O)c2cccs2)nc2ccccc21	?	?	?	-76.5*	3.3%[9.24 µM]
COc1ccc(S(=O)(=O)N(C)C[C@@H]2OCc3cn(nn3)CCCC(=O)N([C@@H](C)CO)C[C@H]2C)cc1	-7.3%	1.5%	4.4%	8.9	2.6%
CCOc1ccccc1NC(=S)N(CCCN1CCOCC1)Cc1cn(C)c2ccccc12	16.4µM*	?	-4.8%	-10.9	-7.9%
O=C(Nc1nnc(COc2ccc(Br)cc2)s1)c1ccco1	15.1%	0.7%	-18.2%	-6.3	-13.7%
CCc1ccc(C(=O)c2cn(CC(=O)Nc3cccc(OC)c3)c3ccc(OC)cc3c2=O)cc1	?	23.1µM*	.	.	.
O=C(NCCCCc1ccccc1)Nc1ccc(F)cc1F	?	-25.5%	0.0%	-7.1	-2.4%
Fc1ccccc1N1CCN(c2ncnc3onc(-c4ccc(Cl)cc4)c23)CC1	-25.8%	20.6µM*	.	.	.
CC1C(=O)N(Cc2cn(CCC3OCCCO3)nn2)CCS(=O)(=O)N1Cc1ccc(-c2ccncc2)cc1 (centres undefined)	-25.5%	9.2µM*	-5.8%	-6.5	-3.4%
SMILES	DT40 TDP1 CPT	TDP1 cell noCPT	HT1080NT lethal	IL-1B inflam inh	HT1080 IDH1KD tx
CCOc1nc2cnccc2n(CC(=O)Nc2cccc(C)c2)c1=O	7.7%	2.6%	2.5%	9.0	-1.9%
CCCN(CCC)c1ccc(/C=C/c2sc3ccccc3[n+]2CCCCI)cc1	0.316µM*	0.316µM*	.	.	.
Cc1ccc(Cc2c(C3CCCCC3)nc3c4ccccc4ccn23)cc1	?	23.1µM*	3.6%	33.8	5.3%
O=C(Nc1c(C(=O)Nc2ccc(F)cc2)oc2ccccc12)c1ccccc1F	?	20.6µM*	.	.	.
COc1cccc(CN2CC(C(=O)N3CCN(c4ccc(Cl)cc4)CC3)CCC2=O)c1 (centres undefined)	23.1µM*	20.6µM*	-12.0%	i	-8.0%
O=C(Nc1cccc(NC(=O)c2nccc3ccccc23)c1)c1ccco1	?	10.3µM*	1.5%	3.5	0.0%
CCOc1ccc2nc(N(Cc3cccnc3)C(=O)c3ccc4c(c3)OCCO4)sc2c1	?	20.6µM*	.	.	.
COc1cccc(N2CCN(C(=O)c3cc(C)oc3C)CC2)c1	11.6µM*	13µM*	?	11.2	?
COc1cc(/C=N/NC(=O)COc2cc(C)cc(C)c2)ccc1OS(=O)(=O)c1ccc(C)cc1	16.4µM*	6.51µM*	-0.7%	3.0	-10.6%
CCCCCCCCC(=O)N/N=C/c1ccccn1	18.4µM*	?	?	22.7	0.0%
CC(=O)c1ccc(NCC2COc3ccccc3O2)c([N+](=O)[O-])c1 (centres undefined)	?	13µM*	-1.0%	24.3	-14.6%
Cn1ccc(C(=O)NCC2CCC3(CCN(Cc4cc(F)cc(F)c4)CC3)O2)n1 (centres undefined)	-8.3%	-21.5%	.	.	.
COC(=O)C1=C(C)N=C2SCCC(=O)N2C1/C=C/c1ccccc1 (centres undefined)	7.2%	-6.6%	-0.6%	-7.6	0.6%
O=C(NCc1ccccc1)c1onc(CSc2ccc(Cl)cc2)c1C(=O)NCC1CC1	?	?	2.9%	-5.3	6.5%
CCN(CC)C(=O)[C@H]1C[C@H](CC(=O)NCCc2ccccn2)C(=O)N2CCc3c([nH]c4cc(CCC(=O)N(C)C)ccc34)[C@]12C	-0.4%	14.2%	5.0%	11.0	10.6%
COc1ccc(C(CNC(=O)c2ccc(C)o2)N2CCOCC2)cc1 (centres undefined)	7.2%	-1.1%	6.4%	9.9	4.1%
Cc1ccc(N2CC(C)Cn3c2nc2c3c(=O)n(CC(=O)OCc3ccccc3)c(=O)n2C)cc1C (centres undefined)	11.2µM*	17.8µM*	0.2%	10.4	-2.8%
COCCNC(=S)N/N=C(\C)c1cccc(C(F)(F)F)c1	?	20.6µM*	20.5%	-9.3	19.3%
Cc1ccc(C(=O)NCC(=O)N/N=C/c2cccs2)cc1C	2.5%	9.0%	-2.5%	32.7	10.2%
COc1cccc(-c2nc(NCc3cccnc3)c3ccccc3n2)c1O	2.3%	-21.4%	-11.3%	34.5	-24.5%
COc1ccc(-c2nc(C(=O)NCC3CCCO3)cc3c2[nH]c2ccccc23)cc1 (centres undefined)	2.06µM*	2.06µM*	-20.3%	?	-27.9%
